Hit rate of the full screen: of about 10,000 compounds, fewer than 10 were called active. How the calls were made is not given here. These entries were drawn from the full list.
Assay: Vibrio cholerae motility inhibitors, OD read-out (AID 588778)
Conditions: stronger effect = higher value
[1] = measured here: bacterial viability at 10 ug/mL

Compound | inhibition (concentration not given here) | inhibition [1]
Cc1c(NC(=O)c2nn3c(C(F)(F)F)c4c(nc3c2Cl)-c2ccccc2CC4)c(=O)n(-c2ccccc2)n1C | -11.3% (inactive) | -0.51%
S=C1NC(C23CC4CC(CC(C4)C2)C3)=CC(c2ccc(Cl)cc2)N1 (configuration not stated) | -6.78% (inactive) | -4.13%
CC(C)CC(C(=O)Oc1ccc2c3c(c(=O)oc2c1)CCC3)N1C(=O)c2ccccc2C1=O (configuration not stated) | 6.55% (inactive) | -2.25%
CCC(=O)OCC12COC3c4ccccc4OC(C)(CC1C)C3C2C (configuration not stated) | -16.5% (inactive) | -10.6%
CCOC(=O)c1ccc(NC(=O)COc2ccc3oc(=O)cc(C)c3c2)cc1 | -17.2% (inactive) | -0.82%
Cc1ccccc1C(=O)N1CCN(c2nc(N3CCCC3)nc(N3CCCC3)n2)CC1 | -0.47% (inactive) | 0.25%
O=C(Cc1c(F)cccc1Cl)NCc1ccc2c(c1)OCO2 | 40% (inactive) | 7.78%
O=C(CSc1nnnn1-c1ccccc1)c1cc2ccccc2oc1=O | 3.97% (inactive) | -4.29%
COCCSc1nnc(NC(=O)Cc2c(F)cccc2Cl)s1 | -2.92% (inactive) | -1.31%
O=C(NC(=O)c1ccccc1)Nc1ccc(Br)cc1 | -16.2% (inactive) | -9.72%
COc1c(C)cc(Br)cc1C(=O)NC(=S)Nc1nc(C)cc(C)n1 | -16.1% (inactive) | -11.8%
CCCCC(=O)Nc1ccc(NC(=O)C(Cl)(Cl)Cl)cc1OC | 3.09% (inactive) | -3.52%
O=C(CCOc1ccccc1)Nc1ccc(Br)cc1 | -9.09% (inactive) | -6.95%
O=C(NCc1ccc(-c2nc3ccccc3s2)cc1)c1ccc(Br)o1 | 1.75% (inactive) | 9.78%
Cc1ccc(S(=O)(=O)Nc2cc(Sc3nnnn3-c3ccccc3)c(O)c3ccccc23)cc1 | 15.9% (inactive) | 1.17%
COC(=O)C1=C(C)NC(C)=C(C(=O)OC)C1c1sccc1C | 20.1% (inactive) | -0.13%
CC(=O)CSc1nnc(-c2cccnc2)o1 | -0.39% (inactive) | 0.24%
O=C(O)C(Cc1ccccc1)N1C(=O)/C(=C/c2ccc([N+](=O)[O-])cc2)SC1=S (configuration not stated) | 8.42% (inactive) | 1.4%
CCOC(=O)c1c(NC(=O)Nc2ccccc2C)sc2c1CC(C)(C)OC2 | 9.16% (inactive) | 24.8%
COc1ccc(OC)c(C(=O)CCC(=O)Nc2cccc(C(F)(F)F)c2)c1 | -4.82% (inactive) | 3.82%
CCOC(=O)C1(NC(=S)N(CC)CC)Sc2cc(C)ccc2NC1=O (configuration not stated) | 12.1% (inactive) | 13.5%
CCN(CC)c1ccc(CNC(C)C(O)c2ccccc2)cc1 (configuration not stated) | 19.9% (inactive) | 5.6%

Compound | inhibition (concentration not given here) | inhibition [1]
c1ccc2nc3c(nc2c1)CCc1nonc1-3 | 0.045% (inactive) | -1.06%
CCOC(=O)c1ccc(CNC(=O)CCC(=O)O)cc1 | 2.35% (inactive) | -10.3%
O=C(CCC(=O)Nc1ccccc1Cl)NNC(=O)Nc1ccc(F)cc1F | -13.9% (inactive) | -8.28%
O=C(c1c(F)cccc1F)N1CCN(C(c2ccccc2)c2ccccc2)CC1 | 11.9% (inactive) | -2.62%
O=C(NC(=S)NNC(=O)c1cnccn1)c1ccc(F)cc1 | 17.5% (inactive) | 4.07%
CCSc1nnc(NC(=O)c2ccc(Br)s2)s1 | -21.3% (inactive) | -10.2%
O=C(O)CCc1ccc(-c2cccs2)n1-c1cc(Cl)ccc1Cl | 5.81% (inactive) | -0.02%
CCc1ccccc1OCCCCn1c2ccccc2c2ccccc21 | -30.3% (inactive) | -15.4%
COCCSc1ccccc1C(=O)NCc1ccc(S(N)(=O)=O)cc1 | 4.8% (inactive) | 5.23%
CCCC(=O)N1CCN(c2ccc(NC(=O)COc3ccc(C)c(C)c3)cc2Cl)CC1 | 10.7% (inactive) | 4.97%
O=C(Nc1nnc(C(F)(F)F)s1)C(Sc1ccccc1)c1ccccc1 (configuration not stated) | -9.96% (inactive) | -4.95%
O=C(Cc1ccccc1Cl)c1ccc(O)c(O)c1O | 12.7% (inactive) | 2.63%
COc1cc(OC)c(NC(=O)c2csc3ccccc23)cc1Cl | 4.43% (inactive) | 1.11%
COC(C(=O)Nc1cc([N+](=O)[O-])ccc1C)c1ccccc1 (configuration not stated) | 3.61% (inactive) | -3.16%
O=C(OCc1ccccc1F)c1ccc([N+](=O)[O-])cc1Cl | 45.5% (inactive) | 18.5%
Cn1ncc(C#N)c1NC(=O)C1CC(c2c(F)cccc2Cl)=NO1 (configuration not stated) | 15.8% (inactive) | 10.8%
Cn1nc([N+](=O)[O-])nc1Sc1nnc(-c2cccnc2)o1 | 44.4% (inactive) | 15.6%
COc1cc2c(NCc3ccccc3)cc(O)c(CC(=O)Nc3ccc(Cl)cc3)c2cc1OC | 8.57% (inactive) | 1.46%
Cc1ccc(-c2c(C(=O)NNC(=S)NCC3CCCO3)csc2C)cc1 (configuration not stated) | 17.3% (inactive) | -2.95%
Cc1ccccc1NC(=S)NC1CCCC1 | -3.76% (inactive) | -1.53%
O=C(CSc1nc2ccccc2s1)NNC(=S)Nc1ccc(F)c(Cl)c1 | 47.6% (inactive) | 18.2%
Cc1ccc2c(c1)C(=O)C(=O)N2 | 26.8% (inactive) | 12.9%

Compound | inhibition (concentration not given here) | inhibition [1]
Cc1nc(Oc2ccc3c(c2)OCO3)c2cc(-c3ccccc3)sc2n1 | 6.33% (inactive) | 0.3%
Cc1ccc2cccc(OCc3nnc(-c4ccccc4)o3)c2n1 | 14.5% (inactive) | -1.8%
COC(=O)c1ccc2ccn(CC(N)=O)c2c1 | 8.78% (inactive) | 7.37%
COc1cccc(/C=C/C2=NN(c3ccc(Cl)c(Cl)c3)C(c3cccc(OC)c3OC)C2)c1OC (configuration not stated) | 26.7% (inactive) | 13.6%
Cc1ccccc1NC(=O)NC1CCS(=O)(=O)C1 (configuration not stated) | -0.46% (inactive) | -4.02%
C=CCOc1cccc(CNc2ccc3[nH]c(=O)[nH]c3c2)c1 | 33.7% (inactive) | 18.3%
Cc1ccc2nc(-c3cccnc3)cc(C(=O)Nc3ccc4c(C)cc(=O)oc4c3)c2c1 | -7.04% (inactive) | 9.26%
O=C(O)Cc1ccc(NC(=O)c2cccnc2C(=O)O)cc1 | -4.82% (inactive) | -2.46%
Cc1ccc(NC(=O)c2ccccc2NC(=O)Cc2ccc(Cl)cc2)cc1C | 11.1% (inactive) | 19.3%
O=C1C(c2ccccn2)=C(O)c2ccccc21 | 14.8% (inactive) | 4.31%
O=C(NCCSCc1ccco1)Nc1ccccc1 | 22.3% (inactive) | 0.29%
O=C(CSCc1ccc([N+](=O)[O-])cc1)N1CCN(c2cccc(Cl)c2)CC1 | -5.85% (inactive) | -3.47%
Cc1cc2[nH]c(=S)n(Cc3ccccc3Cl)c2cc1C | -26.6% (inactive) | -12.9%
O=C(NC(=O)C(Cl)(Cl)Cl)NC1CCCC1 | -16.4% (inactive) | 3.96%
O=C(NC(=S)Nc1ccccc1C(=O)NC1CCCCC1)c1ccco1 | 3.43% (inactive) | 7.92%
CCn1ccc(C(=O)Nc2ccc(C(F)(F)F)cc2Cl)n1 | -7.69% (inactive) | -1.52%
Cc1cc(N2C(=O)CC(Cc3ccc(Cl)cc3)C2=O)no1 (configuration not stated) | 1.86% (inactive) | -6.9%
O=C(CC(NC(=S)Nc1ccccc1)c1ccccc1)c1ccccc1 (configuration not stated) | 15.4% (inactive) | 5.66%
CC(C)C(C(=O)O)c1ccc([N+](=O)[O-])cc1 (configuration not stated) | 6.16% (inactive) | -2.35%
COc1ccc([N+](=O)[O-])cc1CSc1ccccn1 | -1.69% (inactive) | -0.75%
CC(C)CNC(=S)NNC(=O)CC(C)O (configuration not stated) | 52.6% (inactive) | 22.3%
CSCCC(C(=O)O)n1c(-c2ccc3ccccc3n2)n[nH]c1=S (configuration not stated) | -9.7% (inactive) | -4.1%

Compound | inhibition (concentration not given here) | inhibition [1]
Cc1ccc(C(C)C)c(OCCSc2nc3ccccc3n2CC(O)CO)c1 (configuration not stated) | 6.25% (inactive) | -5.04%
O=C(O)CCn1c2ccccc2c2ccccc21 | 15.5% (inactive) | -1.8%
COc1ccc(NC(=O)c2cc(S(=O)(=O)N3CCOCC3)c(Cl)cc2Cl)c([N+](=O)[O-])c1 | -16.3% (inactive) | -8.39%
O=C(NCc1ccc(Cl)c(Cl)c1)c1ccc(Br)o1 | 20.3% (inactive) | 4.03%
COc1ccc2cnn(-c3ccccc3)c(=O)c2c1OC | 12% (inactive) | 4.55%
CCOc1cc(C(=S)N2CC(C)OC(C)C2)cc(I)c1OCC(=O)N1CCCC1 (configuration not stated) | 11% (inactive) | 5.69%
CC(C)(O)C#Cc1ccc(C(=O)NC2CCCCC2)cc1 | 12.9% (inactive) | 20.2%
Cc1cc(=O)[nH]c2c1cnn2Cc1ccccc1 | 49.6% (inactive) | 17.8%
Cc1c(NC(=O)C2CC(c3c(F)cccc3Cl)=NO2)c(=O)n(-c2ccccc2)n1C (configuration not stated) | 0.12% (inactive) | -4.39%
CC1(C(=O)NN2CCOCC2)CC1(Cl)Cl (configuration not stated) | 1.9% (inactive) | -3.31%
CC(=O)c1cccc(NC(=O)C2CC(=O)N(Cc3ccccc3)C2)c1 (configuration not stated) | -14% (inactive) | -3.46%
C#CCOc1c(Br)cc(/C=C/[N+](=O)[O-])cc1OC | 33.7% (inactive) | 7.02%
COc1ccc(C(=O)NCc2ccoc2C(=O)O)cc1 | 16.5% (inactive) | 8.04%
O=C(Cn1cnc2ccccc2c1=O)c1ccc(Br)cc1 | -17.8% (inactive) | -8.61%
Cc1cc(C)n2nc(Cc3ccccc3)c(-c3cccc4ccccc34)c2n1 | 0.73% (inactive) | 8.65%
O=CN1Cc2ccccc2-c2ccccc2C1 | 6.8% (inactive) | 3.25%
O=C(CNC(=S)NC(=O)c1ccc(F)cc1)c1ccccc1 | -64% (inactive) | -21.1%
O=C(c1ccccc1Oc1ccc(C(F)(F)F)cc1[N+](=O)[O-])N1CCOCC1 | -15.4% (inactive) | -2.04%
CN1CCN(C(=O)c2ccccc2NC(=O)Nc2ccccc2)CC1 | 15.9% (inactive) | 1.65%
COc1cccc(/C=C(\C#N)c2ccccc2)c1OC(C)C | 22.8% (inactive) | -2.34%

Reference: PubChem BioAssay AID588778 (Southern Research Institute, 2011)
